In the library only some 3% were active in any assay of this set; here they are far more common.
ABHD5-PLIN5 inh: blocks binding of human ABHD5 to perilipin-5. inhibition, % at 4 µM. 360,000 compounds, 0.78% hits. Q00G26+Q8WTS1. Split G. princeps luciferase complementation, luminescence, 4 h;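 active = inhibition above the mean inhibition across every tested compound plus 3 SD, cut at about 22% in these data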;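 also: 0% = DMSO only wells and the 100% control is not disclosed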
TRPM1 prom inh: MITF TRPM1 promoter inhibition in SK-MEL-5 cells | SK-MEL-5 TRPM1 promoter luciferase, 24 h | inhibition, % at 12.5 µM | 330,000 compounds, 0.83% hits | AID 488899;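 active = mean inhibition across replicates of 60% or more, whatever share of single replicates reaches that level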
PAX8 inh HTS: lowers PAX8-driven luciferase in RMG-I cells | RMG-I TPO-luciferase reporter, SteadyGlo, 24 h | inhibition, % at 12.6 µM | 360,000 compounds, 1.2% hits | AID 652154;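 active = mean replicate inhibition at least 60% with every replicate also reaching 60%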;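 also: luciferase light reporting Pax8 driven TPO promoter activity; plate controls were median of neutral control wells for no effect and mitoxantrone controls for full effect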
Shn3 inh set2: reduces Shn3 3'UTR luciferase signal in osteoblasts; AID 588674; 360,000 compounds, 0.52% hits; inhibition, % at 12.5 µM; Clone20 osteoblast Shn3 3'UTR firefly luciferase, 24 h;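 active = mean inhibition of at least 75% with every replicate also reaching 75%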;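 also: 0% = median of neutral control wells and 100% = pilot-screen positive control compound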
EWS-Fli inh: inhibitors of EWS/Fli oncoprotein transcriptional activity; A673 NR0B1-luciferase reporter, viability-normalised; inhibition, % at 12.6 µM; 350,000 compounds, 0.67% hits; AID 651661;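 active = mean inhibition of at least 50% after viability correction, with every replicate also passing that limit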;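 also: firefly luciferase signal divided by Alamar Blue viability fluorescence both relative to DMSO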
Peg3 promoter: inhibitors of Peg3 promoter; inhibition, % at 20 µM; HeLa PEG-Prom luciferase reporter, luminescence, overnight; AID 588405; 360,000 compounds, 1.7% hits;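 active = inhibition of at least 50% at 20 µM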
An asterisk follows results filed as active; . = no result given.

SMILES | ABHD5-PLIN5 inh | TRPM1 prom inh | PAX8 inh HTS | Shn3 inh set2 | EWS-Fli inh | Peg3 promoter
O=C(C#Cc1ccccc1)c1cccc([N+](=O)[O-])c1 | 16 | 102* | . | 93* | 67* | 106*
Cn1cc(C(=O)N/N=C/c2ccc([N+](=O)[O-])cc2)c2ccccc21 | 2 | 10 | 18 | -3 | -18 | -2
COCCSc1nnc(NC(=O)CCS(=O)(=O)c2ccccc2)s1 | 4 | 2 | 80* | -12 | -16 | 5
C[C@H]1CCCCO[C@H](CN(C)Cc2ccc(C(F)(F)F)cc2)[C@@H](C)CN([C@@H](C)CO)C(=O)c2cc(NS(=O)(=O)c3ccccc3)ccc2O1 | . | . | 65* | . | 15 | .
CCCC[n+]1ccn(C2=C([O-])c3ccccc3C(=O)/C2=N\S(=O)(=O)c2ccccc2)c1 | -6 | 96* | 44 | 15 | . | 20
CC(=O)N1N=C(c2ccc(C(C)(C)C)cc2)OC1(C)C | -4 | 5 | 70* | 31 | 16 | 2
CCC(=O)N(C)C[C@H]1Oc2ncc(-c3ccc(C)cc3)cc2C(=O)N([C@H](C)CO)C[C@H]1C | . | . | . | . | -9 | .
Cc1ccccc1Nc1nc(N)nc(CCl)n1 | 0 | -6 | 102* | -15 | 61* | 10
CCCCCN=C(N)N/N=C/c1c[nH]c2ccc(OC)cc12 | 2 | 97* | 107* | 67 | 57* | 95*
O=C(NC(=S)N1CCN(Cc2ccc3c(c2)OCO3)CC1)c1cccc(Br)c1 | -4 | 2 | 76* | 14 | 17 | 1
C[C@@H]1CN([C@@H](C)CO)C(=O)c2cc(C3=CCCC3)cnc2O[C@@H]1CN(C)Cc1ccccc1 | . | . | . | . | 11 | .
C[C@H]1CN([C@@H](C)CO)C(=O)c2cc(NC(=O)Nc3ccc(F)cc3)ccc2O[C@@H]1CN(C)S(C)(=O)=O | . | . | -8 | . | 4 | .
COCC(=O)Nc1ccc2c(c1)C(=O)N(C)C[C@H](OC)[C@H](C)CN(CC1CCCCC1)[C@H](C)CO2 | . | . | . | . | 1 | .
COc1ccccc1-c1nc(-c2ccccn2)no1 | -4 | 45 | 49 | 7 | 73* | 47
CN(C)CC#Cc1ccc([C@@H]2[C@H](CO)N3CCCCN(C(=O)Nc4ccccc4F)C[C@@H]23)cc1 | . | . | 0 | . | -6 | .
CC(=O)c1ccc(-c2cccc(-c3nc4ccccn4c3NC3CCCCC3)c2)cc1 | -4 | -10 | 21 | 12 | 26 | 62*
CC(=O)Nc1ccc(-c2ccnc3c2CC(C(=O)NCC2CC2)O3)cc1 (stereo not drawn) | -8 | . | 19 | 6 | 6 | 8
CS(=O)(=O)c1ncc(Cl)c(C(=O)Nc2ccc(N3CCOCC3)cc2)n1 | 60* | 92* | . | 94* | . | 104*
Cc1cc(C)cc(-n2c(N)c(C(=O)Nc3c(C)n(C)n(-c4ccccc4)c3=O)c3nc4ccccc4nc32)c1 | -1 | -1 | . | 14 | . | 91*
C[C@@H]1CCCCO[C@@H](CN(C)Cc2ccc(C(F)(F)F)cc2)[C@@H](C)CN([C@@H](C)CO)C(=O)c2cc(NC(=O)CCC(F)(F)F)ccc2O1 | . | . | 72* | . | 5 | .
Cc1nnc(NC(=O)CS(=O)(=O)Cc2ccccc2)s1 | 8 | -3 | 4 | 4 | -2 | 40
COc1cc(/C=C/C(=O)c2ccc(NS(=O)(=O)c3ccc(C)cc3)cc2)ccc1OC(F)F | 22* | 3 | 22 | 12 | . | 33
C[C@H](CO)N1C[C@H](C)[C@H](CN(C)C(=O)Nc2ccc(C(F)(F)F)cc2)OCCCC[C@H](C)Oc2ccc(NS(=O)(=O)c3cccs3)cc2C1=O | . | . | 66* | . | 8 | .
CC1(C(=O)NCc2ccc(F)c(F)c2)Cc2c(-c3cccc(C(N)=O)c3)ccnc2O1 (stereo not drawn) | -4 | . | 12 | 12 | 21 | -2
CCc1nc2ccc(C(=O)Nc3cc(-c4ccccc4)ccc3OC)cn2c1N(C)Cc1ccc(OC)cc1 | 3 | . | 10 | -7 | 18 | -13
Cc1ccc(C(=O)CC(C(=O)O)n2cncn2)cc1 (stereo not drawn) | 2 | 7 | -39 | 9 | -3 | 10
COc1cccc(-c2cc(NC=O)c3ncc(-c4ccc(OC)c(OC)c4)n3c2)c1 | 9 | . | 17 | 14 | 26 | 49
CC(C)C[C@@H]1COCn2nncc2CCCC(=O)N1 | . | . | -2 | . | -5 | .
CCOC(=O)COc1ccc(S(=O)(=O)NCc2ccncc2)cc1 | 10 | 9 | . | 72 | . | 4
CCCNC(=O)N1C[C@H](C)[C@H](OC)CN(C)C(=O)c2ccc(NC(=O)C3CCC3)cc2OC[C@H]1C | . | . | -6 | . | 2 | .

Assay outcomes deposited in PubChem BioAssay by several laboratories.
